The list is not random: actives were taken first. Their share in the collection is about 1.2%.
Giardia FBPA inh-1 = qHTS Assay for Inhibitors of Fructose-1,6-bisphosphate Aldolase from Giardia Lamblia. A8B2U2. purified Giardia FBPA. Potency, µM (titrated, usually from 59.6 µM), for the others: at the highest dose activity, negative = inhibition, usual class: inhibitors. 290,000 tested, 0.71% active. AID 2451, 2010; also: % is scaled to controls: 0 for no effect and ±100 for the full control effect; nearly all actives have a fitted effect of over 55% in size
Target sequence (A8B2U2 whole entry, looked up): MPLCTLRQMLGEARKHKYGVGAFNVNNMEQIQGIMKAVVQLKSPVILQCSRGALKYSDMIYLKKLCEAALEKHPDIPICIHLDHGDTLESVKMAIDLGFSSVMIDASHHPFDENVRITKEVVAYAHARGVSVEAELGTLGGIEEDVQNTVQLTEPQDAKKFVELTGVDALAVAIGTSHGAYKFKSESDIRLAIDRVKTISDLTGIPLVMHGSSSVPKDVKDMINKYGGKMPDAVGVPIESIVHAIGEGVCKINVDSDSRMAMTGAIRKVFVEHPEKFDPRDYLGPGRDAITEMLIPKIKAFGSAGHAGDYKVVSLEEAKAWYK
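Giardia FBPA (40 nM reagent) was preincubated 10 min at RT with compound (up to 57.5 uM final), then substrate plus GAPDH/TPI/NAD/arsenate coupling system with diaphorase/resazurin was added; resorufin fluorescence (525/598 nm) was read after 20 min.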
Tb PYK inh = qHTS of Trypanosoma Brucei Inhibitors; pyruvate kinase (Trypanosoma brucei), Q57TT1; Potency, µM (series often up to 76.8 µM), without a hit: at the top dose activity, negative = inhibition, most hits filed as inhibitors; TbPYK enzyme, Kinase-Glo Plus ATP luminescence, 45 min; AID 624173, 2012; 410,000 tested, 0.12% active; also: % is scaled to controls: 0 for no effect and ±100 for the full control effect; nearly all actives have a fitted effect of over 50% in size
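Quantitative HTS: titrated library compounds versus trypanosomal pyruvate kinase in TEA buffer (pH 7.2) containing KCl, MgCl2, BSA and Tween-20. Reactions were initiated with ADP, 130 uM final. Kinase-Glo Plus luminescence was read after 45 min at RT.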
LmPK inhibitor = qHTS Assay for Inhibitors of Leishmania Mexicana Pyruvate Kinase (LmPK); AID 1721, 2009; 290,000 tested, 0.37% active; purified LmPK, Kinase-Glo ATP luminescence, 1 h; Potency, µM (titrated, usually from 57.5 µM), for the others: top-dose activity change, negative = inhibition, actives largely listed as inhibitors; also: % is scaled to controls: 0 for no effect and ±100 for the full control effect
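Pyruvate kinase activity monitored as ATP production (luciferase luminescence). Conditions: 0.1 nM enzyme, 0.5 mM PEP, 0.1 mM ADP, 1 h, RT; normalized against uninhibited and no-enzyme wells.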
AMA1-RON2 inh = qHTS for Inhibitors of AMA1-RON; Towards Development of Antimalarial Drug Lead: Primary Screen; Plasmodium falciparum AMA1 (3D7) - RON2 peptide interaction; AlphaScreen AMA1-biotinylated RON2 peptide binding; Potency, µM (top dose mostly 58.2 µM), for inactives: at the highest dose activity change, negative = inhibition, usual class: inhibitors; 360,000 tested, 0.2% active; AID 720542, 2013;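 also: 0% = vehicle wells and -100% = peptide control; nearly all actives have a fitted effect of over 45% in size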
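AMA1 (3D7) with his tag at 25 nM final met compounds first, then biotinylated RON2 peptide at 25 nM; detection used donor plus acceptor beads, 10 µg/mL apiece, read by AlphaScreen after 30 min at room temperature.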
NS1 inh = qHTS Assay for Inhibitors of Influenza NS1 Protein Function. Potency, µM (top dose mostly 46.1 µM), for inactives: top-dose activity, positive = more growth. 270,000 tested, 0.4% active. AID 2326, 2010; calls by dose curve; also: actives are rising curves; nearly all actives have a fitted effect of over 50% in size
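Growth recovery, yeast-based: influenza A NS1 expressed in S. cerevisiae causes slow growth, and suppressors are detected by OD600. The parent strain without NS1 is used as positive control.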
Giardia growth = qHTS Assay for Inhibitors of Fructose-1,6-bisphosphate Aldolase from Giardia Lamblia: Giardia lamblia growth inhibition. 1,500 tested, 5% active. Giardia lamblia trophozoite growth inhibition. shares compounds with Giardia FBPA inh-1. Potency, µM (series often up to 57.5 µM), for the others: at the highest dose activity change, negative = inhibition, hits mostly inhibitors;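 also: trophozoites exposed to compound for 48 h at 37 °C; % is scaled to controls: 0 for no effect and ±100 for the full control effect; nearly all actives have a fitted effect of over 70% in size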
Mammalian tox = qHTS Assay for Inhibitors of Fructose-1,6-bisphosphate Aldolase from Giardia Lamblia: Mammalian cellular toxicity; Potency, µM (top dose mostly 57.5 µM), for inactives: top-dose viability change, negative = toxicity, usual class: inhibitors; shares compounds with Giardia FBPA inh-1; mammalian cell viability counter-screen, qHTS; 1,500 tested, 4% active;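 also: Chinese hamster ovary cells used as mammalian cytotoxicity surrogate; viability measured as cellular ATP by luminescence; compound exposure lasted 48 h before reading; % is scaled to controls: 0 for no effect and ±100 for the full control effect; nearly all actives have a fitted effect of over 60% in size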
Giardia FBPA inh-2 = qHTS Assay for Inhibitors of Fructose-1,6-bisphosphate Aldolase from Giardia Lamblia: Primary screen confirmation | purified Giardia aldolase enzyme activity, qHTS | shares compounds with Giardia FBPA inh-1 | 1,500 tested, 5% active | Potency, µM (doses to about 57.5 µM), without a hit: at the highest dose activity change, negative = inhibition, actives largely listed as inhibitors; also: % is scaled to controls: 0 for no effect and ±100 for the full control effect; nearly all actives have a fitted effect of over 45% in size
Rabbit aldolase = qHTS Assay for Inhibitors of Fructose-1,6-bisphosphate Aldolase from Giardia Lamblia: Rabbit FBPA Selectivity. shares compounds with Giardia FBPA inh-1. Rabbit muscle FBPA enzyme inhibition, selectivity counter-screen. Potency, µM (highest dose often 57.5 µM), without a hit: top-dose activity, negative = inhibition, usual class: inhibitors. 1,500 tested, 4% active. AID 2794, 2010; also: % is scaled to controls: 0 for no effect and ±100 for the full control effect; nearly all actives have a fitted effect of over 60% in size
Target sequence (P00883 whole entry, looked up): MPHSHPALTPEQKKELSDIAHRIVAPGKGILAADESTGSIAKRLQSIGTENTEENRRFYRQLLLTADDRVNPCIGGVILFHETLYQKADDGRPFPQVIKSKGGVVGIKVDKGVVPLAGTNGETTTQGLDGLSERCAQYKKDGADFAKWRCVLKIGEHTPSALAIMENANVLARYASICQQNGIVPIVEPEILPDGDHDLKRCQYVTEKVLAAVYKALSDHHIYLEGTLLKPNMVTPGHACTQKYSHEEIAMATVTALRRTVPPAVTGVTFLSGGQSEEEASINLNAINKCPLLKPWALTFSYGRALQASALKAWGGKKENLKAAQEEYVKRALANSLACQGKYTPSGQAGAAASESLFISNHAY
GAPDH coupling = qHTS Assay for Inhibitors of Fructose-1,6-bisphosphate Aldolase from Giardia Lamblia: Coupling assay counterscreen confirmation. shares compounds with Giardia FBPA inh-1. GAPDH coupling enzyme counterscreen, biochemical, qHTS. Potency, µM (doses to about 57.5 µM), for inactives: at the highest dose activity change, negative = inhibition, hits mostly inhibitors. 1,500 tested, 6% active. AID 2795, 2010; also: % is scaled to controls: 0 for no effect and ±100 for the full control effect; nearly all actives have a fitted effect of over 55% in size
Starred values were filed as active, the others as inactive; u = inconclusive; x = no result shown; [ ] = remark or other dose. Unless noted, calls follow the shape of the dose curve; as a rule, active = well fitted curve in the direction sought with a large enough effect; inconclusive = small, poorly fitted or top-dose-only effect, or another doubt; inactive = no such curve, though single readings can be large; an effect the other way counts as inactive or inconclusive. Potency is read from the fitted curve at half-maximal effect.

SMILES	Giardia FBPA inh-1	Tb PYK inh	LmPK inhibitor	AMA1-RON2 inh	NS1 inh	Giardia growth	Mammalian tox	Giardia FBPA inh-2	Rabbit aldolase	GAPDH coupling
CCC(c1n[nH]c(=S)n1-c1ccccc1)N(C)C (stereo unspecified)	u	u	-22%	26%	-8%	x	x	x	x	x
O=C(CCN1CCCCC1)Nn1c(=S)[nH]c2ccccc2c1=O	22µM*	8%	-1%	74%	-3%	u	11%	1%	12%	5%
Cc1ccc(N2CSC3=C(C#N)C(c4cccs4)CC(=O)N3C2)cc1 (stereo unspecified)	u	u	-22%	95%	13%	x	x	x	x	x
CCCn1nc(NC(=O)C2CCCO2)c2cc3ccc(C)cc3nc21 (stereo unspecified)	-1%	0%	1%	18%	0%	x	x	x	x	x
COC(=O)c1ccc(NC(=O)CN2CCN(CC#N)CC2)cc1	25µM*	2%	1%	u	-1%	-5%[38.3 µM]	14%	1%	-2%	2%
COc1ccc(C2=CC(=O)C[C@H](c3ccc(OC)cc3)C2)cc1	x	0%	x	1%	x	x	x	x	x	x
C=C1C(CCl)(CCl)C2(Cl)C(Cl)C(Cl)C1(Cl)C2(Cl)Cl (stereo unspecified)	x	-1%	x	x	x	x	x	x	x	x
COc1ccc(CN2CCN(CCCCOc3ccc(Cl)cc3)CC2)c(OC)c1OC	18µM*	-12%	4%	u	-6%	-21%	-6%	-3%	1%	9%
CCN(CC)c1cc(C)c2cc(NC(=O)/C=C/c3ccccc3Cl)ccc2n1	x	-5%	x	x	x	x	x	x	x	x
CCc1ccc(C(=O)c2cn(CC(=O)Nc3ccc4c(c3)OCO4)c3ccc(CC)cc3c2=O)cc1	x	-1%	x	x	x	x	x	x	x	x
O=C(CN1CCN(S(=O)(=O)c2ccc(F)cc2)CC1)c1ccc(O)c(O)c1	20µM*	-29%	8%	13%	x	-6%	-13%	-29%	-17%	2%
CCOc1ccc(NC(=S)NC(=O)c2c(Br)cnn2C)c([N+](=O)[O-])c1	-5%	-6%	3%	4%	14%	x	x	x	x	x
O=C(NC(=S)Nc1ccccc1Cl)c1cncc(Br)c1	6.3µM*	-12%	2%	28%	-7%	u	27%	3%	0%	-11%
C[C@@H](NC(=O)c1nc[nH]c1C(=O)N[C@@H](Cc1ccccc1)C(=O)OC(C)(C)C)c1ccccc1	u	4%	2%	77%	u	x	x	x	x	x
C[C@H]1CC[C@@H]2N(C1)C[C@H]1[C@@H]3C[C@H]4[C@@H](C/C(=N\O)[C@H]5C[C@@H](O)CC[C@@]54C)[C@@H]3CC[C@H]1[C@]2(C)O	7%	x	x	x	x	x	x	x	x	x
O=C(NCC1CCCO1)C(c1ccco1)N(Cc1ccc(F)cc1)C(=O)CN1C(=O)c2ccccc2S1(=O)=O (stereo unspecified)	4%	-2%	10%	-11%	10%	x	x	x	x	x
CCOC(=O)Cc1csc(NS(=O)(=O)c2ccc(NC(C)=O)cc2)n1	14µM*	9%	-3%	10%	9%	0%	16%	8%	15%	17%
Cc1nnc(N/N=C/c2c(Cl)cccc2Cl)n1N	22µM*	-4%	-4%	33%	-5%	13%	8%	-15%	-3%	-1%
O=C(Nc1nc(-c2ccccn2)cs1)c1cccc(-n2cnnn2)c1	5µM*	-3%	-16%	25%	-6%	u	32µM*	1%	-10%	-28%
O=C(O)C1CC(C2CCCCN2)CN2CCCCC12 (stereo unspecified)	-9%	x	x	x	x	x	x	x	x	x
O=C(CSc1ncnc2nc[nH]c12)c1ccc(Cl)cc1	14µM*	-30%	1%	130%	13%	-7%[10.4 µM]	-7%	-1%	-5%	9%
COC(=O)NC(/C(C(=O)OC)=C(\C)NCc1ccccc1)c1ccccc1 (stereo unspecified)	3%[12.9 µM]	x	x	x	x	x	x	x	x	x
O=C(NCc1ccc(F)cc1)C(=O)NCC(c1ccc2c(c1)OCO2)N1CCOCC1 (stereo unspecified)	x	-7%	x	x	x	x	x	x	x	x
C=CCN(CC=C)CCOc1ccc(C)cc1[N+](=O)[O-]	20µM*	16%	-5%	u	1%	u	2%	-1%	1%	-4%
COc1cc2c(cc1OC)C(c1ccc(-c3cc(Cl)ccc3Cl)o1)=NCC2	-6%	-5%	0%	-13%	2%	x	x	x	x	x
O=C1CN=C(Nc2ccccc2Cl)N1c1ccccc1	x	-3%	-3%	0%	15%	x	x	x	x	x
Cc1ccc(-n2c(=S)[nH]c3[nH]ncc3c2=O)cc1	16µM*	u	-8%	74%	x	27%	-1%	-3%	3%	-10%
Cc1ccccc1OCC(O)CN1CCN(CC(O)COc2ccccc2C)C(C)C1 (stereo unspecified)	14µM*	39%	-3%	-24%	6%	-25%	-9%	4%	6%	5%
CC1(C)Cc2sc3c(=O)[nH]c(=S)[nH]c3c2CO1	10µM*	u	-7%	75%	2%	-5%[38.3 µM]	5%	-7%	12%	4%
O=c1c2cc(F)ccc2sn1-c1ccccc1	x	u	x	24%	x	x	x	x	x	x

High-throughput results (PubChem BioAssay)
